What is called AC50 is the concentration at which the activity in the assay is half-maximal.

Molecules are shown by their SMILES. Where “and” joins values, the source holds several entries; their conditions need not be identical. Equal entries are not always repeated. Where a structure was tested more than once in an assay, its records may differ in their call. Calls of active or inactive are those of the source. How the source made its calls: active means hit-call score of the fitted dose curve at least 0.9, where 1 is the maximum; inactive means score below 0.9.

A short description of the test: BSK_4H_Eotaxin3: BioMAP Diversity Plus: 4H Assay for Eotaxin 3 Biomarker Activity (AID 2283000). The note with it: primary human endothelial cells (HUVEC); actives raise or lower the signal. The procedure: BSK_4H is a cell-based, multiplexed-readout assay that uses umbilical vein endothelium, a human vascular primary cell, with measurements taken at 24 hours after chemical dosing in a 96-well plate.BSK_4H_Eotaxin3 is an assay component measured in the BSK_4H assay. It measures Eotaxin-3 antibody related to regulation of gene expression using ELISA technology.Data from the assay component BSK_4H_Eotaxin3 was analyzed into 1 assay endpoint. This assay endpoint, BSK_4H_Eotaxin3, was analyzed with bidirectional fitting relative to DMSO as the negative control and baseline of activity. Using a type of binding reporter, gain or loss-of-signal activity can be used to understand changes in the signaling as they relate to the gene CCL26. Furthermore, this assay endpoint can be referred to as a primary readout, because this assay has produced multiple assay endpoints where this one serves a signaling function. To generalize the intended target to other relatable targets, this assay endpoint is annotated to the cytokine intended target family, where the subfamily is chemotactic factor.
The levels of cell surface (or secreted, indicated by the prefix "s") biomarker endpoints were measured by ELISA. Overt cytotoxicity to cells in confluent adherent cultures (all systems other than the BT system) was assessed by measuring total protein levels using sulforhodamine B (SRB) staining in parallel cultures at the time of biomarker measurements, indicated as SRB endpoints. For proliferation assays for adherent cell types, individual cell types are cultured at sub-confluence and relative cell numbers quantified by SRB staining at time points optimized for each system (48 h: 3C and CASM3C systems; 72 h: BT and HDF3CGF systems; 96 h: SAg system). SRB was performed by staining cells with 0.1% SRB after fixation with 10% TCA and reading wells at 560 nm.Viability and proliferation of PBMC (T cells) was quantified by Alamar Blue reduction for the SAg and BT systems. For PBMC viability (referred to as PBMC Cytotoxicity within the assay endpoint names), cells were plated (75,000/well in a 96-well plate) and then chemical samples added for 1 h before addition of activators, SEB and TSST-1 (20 ng/mL final concentration each). Cells were incubated for 90 h. Then, Alamar Blue (20 uL/well) (Invitrogen, Cat DAL1100) was added for 6 h, and the plates were read with a fluorescence microplate reader at 546/580 nm (excitation/emission). For PBMC proliferation, cells were plated and activated as above but incubated for only 16 h prior to addition of Alamar Blue. Plates were read after 6 h.
Regarding `FC(F)(F)C(F)(F)C(F)(F)C(F)(F)C(F)(F)C(F)(F)CC1CO1` (stereo not given), the outcome was inactive.

Regarding `O=C(O)C(F)(OC(F)(F)C(F)(OC(F)(F)C(F)(F)C(F)(F)F)C(F)(F)F)C(F)(F)F` (stereo not given), the result was inactive. For `CC(C)(C)C(=O)CC(=O)C(F)(F)C(F)(F)C(F)(F)F`, the result was inactive. Still for that read-out and setting: to `O=P(O)(O)OCCC(F)(F)C(F)(F)C(F)(F)C(F)(F)C(F)(F)C(F)(F)F` belongs “inactive”. On to `FC(F)(I)C(F)(F)C(F)(F)C(F)(F)I`, for which the AC50 is 52.2 µM (active) and 47.2 µM (active) and 45.6 µM (active). For `O=S(=O)(OCC(F)F)C(F)(F)F`, the outcome was inactive. With `N=C(N)C(F)(F)C(F)(F)C(F)(F)C(F)(F)C(F)(F)C(F)(F)C(F)(F)F`, the AC50 is 36.8 µM (active) and 30 µM (active). As for `O=C(O)C(F)(OC(F)(F)C(F)(OC(F)(F)C(F)(OC(F)(F)C(F)(F)C(F)(F)F)C(F)(F)F)C(F)(F)F)C(F)(F)F` (stereo not given), the outcome was inactive.

Turning to `O=S(=O)(OCCOC(F)(F)F)C(F)(F)F`, the result was inactive. Still for that read-out and setting: under `NC(=O)C(F)(F)C(F)(F)C(F)(F)C(F)(F)F` stands “inactive”.

On to `O=C(O)C(F)(F)C(F)(F)C(F)(F)C(F)(F)C(F)(F)C(F)(F)C(F)(F)C(F)(F)C(F)(F)C(F)(F)C(F)(F)C(F)(F)F`, for which the AC50 is 9.18 µM (active) and the outcome was inactive.

On to `O[Si](c1ccccc1)(c1ccccc1)c1ccccc1`, for which the AC50 is 30.1 µM (active).

With `O=C(O)C(F)(F)C(F)(F)C(F)(F)C(F)(F)C(F)(F)C(F)(F)C(F)(F)C(F)(F)Cl`, the outcome was inactive and the AC50 is 49.9 µM (active). For the compound `CCCCC(CC)COP(=O)(O)OCC(CC)CCCC` (stereo not given), the result was inactive. `O=C(O)C=C(C(F)(F)F)C(F)(F)F`: the outcome was inactive. In the case of `CCc1ccc(C(c2ccc(CC)cc2)C(Cl)Cl)cc1`, the AC50 was 14.1 µM (active). On to `C=CC(F)(F)C(F)(F)C(F)(F)C(F)(F)C(F)(F)C(F)(F)C(F)(F)C(F)(F)F`, for which the result was inactive. `O=C(O)C(F)(F)C(F)(F)C(F)(F)C(F)(F)C(F)(F)C(F)(F)C(F)(F)C(F)(F)C(F)(F)C(F)F`: the outcome was inactive and the AC50 is 29.1 µM (active). Take `C#C[C@]1(O)CC[C@H]2[C@@H]3CCc4cc(OC)ccc4[C@H]3CC[C@@]21C`: the AC50 was 2.22 µM (active).

As to `OCC(F)(F)C(F)(F)C(F)(F)C(F)F`, the result was inactive. The same measure, in the same setting: to `C=C(C)C(=O)OCC(F)(F)C(F)(F)C(F)(F)C(F)(F)C(F)(F)C(F)(F)C(F)(F)F` belongs “inactive”; to `C=C(C)C(=O)OCC(F)(F)C(F)(F)C(F)(F)F`, “inactive”. As to `CCCCNc1ccccc1`, the result was inactive. For `FC(F)(F)C(F)(F)C(F)(F)C(F)(F)C(F)(F)C(F)(F)C(F)(F)I`, the result was inactive. Consider `FC(F)(F)C(F)(F)C(F)(F)C(F)(F)C(F)(F)C(F)(F)CCS`, for which the result was inactive. As to `O=C(Cl)C(F)(F)C(F)(F)C(F)(F)C(F)(F)C(F)(F)C(F)(F)C(F)(F)C(F)(F)F`, the outcome was inactive; the AC50 was 42.9 µM (active) and 30 µM (active). For the compound `Oc1ccc(Nc2ccccc2)cc1`, the AC50 was 0.547 µM (active).

On to `OCC(F)(F)C(F)(F)C(F)(F)F`, for which the outcome was inactive. Turning to `C=CC(=O)OCC(F)(F)C(F)(F)C(F)(F)C(F)(F)COC(=O)C=C`, the concentration at half-maximal activity (AC50) is 20 µM (active) and 18 µM (active). Consider `CCc1c(Br)c(Br)c(Br)c(Br)c1Br`, for which the AC50 was 20 µM (active). `OCCCC(F)(F)C(F)(F)C(F)(F)C(F)(F)C(F)(F)C(F)(F)C(F)(F)F`: the AC50 was 45.2 µM (active) and 43.2 µM (active). As to `CCO[Si](CCC(F)(F)C(F)(F)C(F)(F)C(F)(F)C(F)(F)C(F)(F)F)(OCC)OCC`, the outcome was inactive.

Consider `FC(F)(F)C(F)(F)C(F)(F)N(C(F)(F)C(F)(F)C(F)(F)F)C(F)(F)C(F)(F)C(F)(F)F`, for which the result was inactive. Consider `FC(F)(F)C(F)(F)C(F)(F)C(F)(F)CCI`, for which the outcome was inactive and the AC50 was 10.6 µM (active). For the compound `FC(F)(Br)C(F)(F)C(F)(F)C(F)(F)C(F)(F)C(F)(F)Br`, the result was inactive.

The values above are taken from PubChem BioAssay (EPA / NIEHS).
